LGR2 inh = inhibitors of bursicon-induced LGR2 CRE-luciferase signal, primary screen, cell-based, HEK293, CRE-luciferase reporter, bursicon stimulation; Drosophila bursicon receptor LGR2 (rickets); bursicon-stimulated, 4 h; inhibition, % at 9.99 µM; 380,000 tested, 0.35% active; AID 720647, 2013;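 active = drop in luminescence signal, shown as inhibition above about 50% in the replicate tests, limit read from the data, passing the limit was not always enough; inconclusive = probably only some replicates passing the limit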;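 also: agonist challenge used bursicon conditioned medium at about half maximal strength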
PAX8 inh HTS = inhibitors of PAX8-driven TPO luciferase reporter, primary screen, RMG-I cells, single concentration; SteadyGlo, 24 h; inhibition, % at 12.6 µM; 360,000 tested, 1.2% active;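 active = mean replicate inhibition at least 60% with every replicate also reaching 60%; inconclusive = only one of the two criteria is met; inactive = mean below 60% and not all replicates reaching 60%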;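 also: luciferase light reporting Pax8 driven TPO promoter activity; plate controls were median of neutral control wells for no effect and mitoxantrone controls for full effect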
EBV LMP1 NFkB = EBV LMP1-driven NF-kappaB luciferase reporter inhibitors, primary screen, cell-based, luminescence, single point | LMP1-induced NF-kappaB luciferase reporter cells | inhibition, % at 12.5 µM | 350,000 tested, 0.69% active | AID 504558, 2011; in the data active = inhibition above about 41%; inconclusive = no clear call, values can overlap the other calls;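 also: 0% = neutral control wells and 100% = reference inhibitor control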
EWS-Fli block = EWS/Fli-driven NR0B1 reporter inhibitors, primary screen, A673 cells, NR0B1 luciferase, luminescence, MLPCN library; viability-normalised; 350,000 tested, 0.67% active; inhibition, % at 12.6 µM; AID 651661, 2012;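 active = mean inhibition of at least 50% after viability correction, with every replicate also passing that limit; inconclusive = mean reaches 50% but only one of two replicates passes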;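 also: firefly luciferase signal divided by Alamar Blue viability fluorescence both relative to DMSO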
TWEAK Fn14 block = inhibitors of TWEAK-Fn14 signaling, primary screen, luciferase reporter cells, uHTS. TWEAK-stimulated Fn14 reporter cells, luciferase luminescence, 8 h. inhibition, % at 10 µM. AID 1159606, 2016. 360,000 tested, 2% active; in the data active = inhibition above about 50%
TROY NFkB inh = inhibitors of TROY-driven NF-kB signaling, primary screen, Q293 LMP1-TROYcd cells, NF-kB luciferase, uHTS. Q293 LMP1-TROYcd NF-kB luciferase reporter, 4 h. inhibition, % at 10 µM. 360,000 tested, 0.98% active. AID 1347056, 2019;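 active = compounds whose plate-normalised and pattern-corrected inhibition of the luciferase reporter signal at the single screening dose is 50% or more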
* marks the source's active call; other numbers are inactive results; ? = inconclusive; . = no result shown; ! = not confirmed by another sample. Sampled rows, rich in hits. Any-hit rate of the full collection: about 3.1%.

SMILES | LGR2 inh | PAX8 inh HTS | EBV LMP1 NFkB | EWS-Fli block | TWEAK Fn14 block | TROY NFkB inh
CO[C@H]1CN(C)C(=O)c2ccc(NC(=O)C3CCCC3)cc2OC[C@@H](C)N(S(C)(=O)=O)C[C@@H]1C | -14 | . | . | 5 | . | .
Cc1noc(C)c1NC(=O)Nc1ccc2c(c1)CC(=O)N([C@@H](C)CO)C[C@@H](C)[C@H](CN(C)Cc1ccc(-c3ccccc3)cc1)O2 | -5 | . | . | 15 | . | .
O=C(C[C@H]1C[C@@H]2c3cc(NC(=O)NC4CCCC4)ccc3O[C@@H]2[C@@H](CO)O1)NCc1cc(F)ccc1F | 0 | 2 | . | 6 | . | .
CCC(=O)N[C@@H]1CC[C@@H](CC(=O)NCC2CCCCC2)O[C@@H]1CO | 10 | -2 | . | 4 | . | .
Clc1ccc(Cc2nc(-c3ccncc3)no2)cc1 | -5 | -19 | 11 | -12 | -4 | 5
O=C(CSc1nnc(-c2cccc(S(=O)(=O)N3CCOCC3)c2)n1C1CCCCCC1)NCc1ccccc1 | . | . | 47* | . | 2 | 6
OCCCNc1ncnc2sc(-c3ccccc3)cc12 | -14 | -14 | 4 | 6 | 12 | -7
NS(=O)(=O)c1ccc(CCNC(=O)c2ccc(C#CC3(O)CCCCC3)cc2)cc1 | 12 | ? | -3 | 19 | 27 | 56*
COc1cccc(C(=O)Nc2ccccc2-c2ccccc2)c1 | -27 | -18 | -1 | -1 | -10 | -17
C[C@H]1CN([C@@H](C)CO)C(=O)Cc2cc(NC(=O)CCN3CCOCC3)ccc2O[C@H]1CN(C)S(=O)(=O)c1ccc(Cl)cc1 | -6 | . | . | -8 | . | .
COc1ccc(-c2cc(C(=O)N3CCN(c4ccccc4OC)CC3)no2)cc1 | 40 | 16 | 3 | 10 | 50 | 7
COc1ccc(S(=O)(=O)N(C)C[C@@H]2OCCCC[C@H](C)Oc3ccc(NS(=O)(=O)c4ccc(Cl)cc4)cc3C(=O)N([C@@H](C)CO)C[C@@H]2C)cc1 | ? | 64* | . | -8 | . | .
CCN1CCN(Cc2ccc(NC(=O)c3cc(NC(=O)c4cc5cccc(OC)c5o4)cc(OC)c3)cc2C(F)(F)F)CC1 | 12 | 90*! | -103 | 53*! | 60*! | -11
Cc1ccc(C)c(-c2cc(C(=O)Nc3nccs3)c3ccccc3n2)c1 | . | . | 4 | 7 | 62* | 10
CCN1C(=O)S/C(=C/c2ccc(Oc3ccc([N+](=O)[O-])cn3)c(OC)c2)C1=O | . | -1 | 8 | -9 | 11 | 18
CC(=O)N(CCc1ccccc1C)Cc1cc2cc3c(cc2[nH]c1=O)OCO3 | . | . | 8 | . | 100* | .
COc1cc(-c2noc(C)c2-c2ccc3[nH]ccc3c2)cc(OC)c1OC | . | . | -3 | . | 56* | 12
CCOC(=O)c1sc2nc(C)nc(NCc3ccccc3OC)c2c1C | -12 | 34 | 17 | 29 | 54* | 31
Cc1ccccc1-c1ccc([C@H]2[C@H]3CN(CC4CCOCC4)CCCCN3[C@H]2CO)cc1 | -11 | 21 | . | 7 | . | .
CN1CCN(Cc2c(C(=O)N/N=C/c3cccc(Br)c3)nnn2-c2nonc2N)CC1 | -1 | 51 | 0 | 52* | 3 | 11
Cc1ccc(S(=O)(=O)/N=C2\C=C(NS(=O)(=O)c3ccccc3)C(=O)c3ccccc32)c(C)c1 | 4 | 14 | -4 | -72 | -19 | 21
CC(=O)N(C)C[C@H]1Oc2cc(-c3cccc(C#N)c3)ccc2S(=O)(=O)N([C@H](C)CO)C[C@H]1C | 8 | . | . | -8 | . | .
CC(C)c1c(C(=O)N/N=C/c2ccc3c(c2)OCO3)nnn1-c1nonc1N | -16 | -22 | 0 | -35 | -32 | -30
Cc1nc2sc(C(N)=O)c(N)c2c2c1CCCC2 | 1 | -60 | 51* | -16 | 23 | -9
COC(=O)c1ccccc1NC(=S)NC(=O)c1cccc2ccccc12 | . | . | 6 | . | 60* | 27
SMILES | LGR2 inh | PAX8 inh HTS | EBV LMP1 NFkB | EWS-Fli block | TWEAK Fn14 block | TROY NFkB inh
N#Cc1c(SCc2ccccc2)nc(N2CCOCC2)c2c1CCCC2 | . | . | -8 | . | 10 | -10
COc1ccc(-c2ccc3c(c2)[C@@H]2[C@@H](CCN2S(=O)(=O)c2ccc(F)cc2)[C@H](CO)N3C)cc1 | 20 | 62* | . | 3 | . | .
C[C@H]1CCCCO[C@@H](CN(C)C(=O)c2ccccc2)[C@@H](C)CN([C@@H](C)CO)C(=O)c2cc(NC(=O)c3ccncc3)ccc2O1 | 2 | -2 | . | -1 | . | .
CN(C)CCCNC(=S)NCC(c1ccc(Cl)cc1Cl)c1c[nH]c2ccccc12 (stereo not drawn) | -2 | 29 | -41 | 62* | -46 | 0
Cc1ccc(C)c(Cn2c(O)c(N=NC(=S)Nc3ccccc3F)c3ccccc32)c1 | 41 | 34 | 45* | 37 | 3 | 14
N#C[C@@H]1[C@H](c2ccccc2-c2ccccc2)[C@@H](CO)N1C(=O)NC1CCCCC1 | -10 | -4 | . | 1 | . | .
COc1ccc2c3c([nH]c2c1)[C@@H](CO)N(C)CC31CN(S(=O)(=O)c2cn(C)cn2)C1 | -9 | . | . | -7 | . | .
CN(C(=O)c1ccc(NC(=O)Cc2cccc([N+](=O)[O-])c2)cc1)C1CCCC1 | 3 | -5 | -1 | 15 | -22 | -4
N#C[C@@H]1[C@H](c2ccc(C#CC3CCCCC3)cc2)[C@H](CO)N1S(=O)(=O)c1ccccc1 | -6 | 84* | . | 14 | . | .
C[C@H](CO)N1C[C@H](C)[C@H](CN(C)C(=O)CC2CC2)Oc2cc(C#CC3CC3)ccc2S1(=O)=O | -4 | . | . | 0 | . | .
O=c1c2c3c(sc2ncn1/N=C/c1ccc([N+](=O)[O-])o1)CCCC3 | -3 | . | -77 | . | 64* | 13
COC(=O)C1=C(C)N(Cc2cccc(C(F)(F)F)c2)C(=NCc2ccc(OC)cc2)NC1c1cccc(Cl)c1 (stereo not drawn) | 59* | 37 | . | 46 | . | .
CC1CCCN(S(=O)(=O)c2ccc(NC(=O)CNC3CCCC3)cc2)C1 (stereo not drawn) | -10 | 4 | 1 | 4 | 11 | -1
